Reference: PubChem BioAssay AID1053173 (Broad Institute, 2014)
The whole screen tested about 1,500 compounds, of which about 390 (26%) were called active. How the calls were made is not given here. Only a sample is shown. Results with a measured potency or affinity are listed apart.

Biological target: Histone-lysine N-methyltransferase NSD2 (Homo sapiens) (UniProt O96028)
Test: NSD2 methyltransferase inhibitors, dose response, biochemical, AlphaScreen, cherry-picked samples (AID 1053173)
Conditions: NSD2 H4 peptide methylation, 120 min; series mostly up to 10 µM

Sequence of Histone-lysine N-methyltransferase NSD2 (Homo sapiens) (O96028 whole entry, looked up): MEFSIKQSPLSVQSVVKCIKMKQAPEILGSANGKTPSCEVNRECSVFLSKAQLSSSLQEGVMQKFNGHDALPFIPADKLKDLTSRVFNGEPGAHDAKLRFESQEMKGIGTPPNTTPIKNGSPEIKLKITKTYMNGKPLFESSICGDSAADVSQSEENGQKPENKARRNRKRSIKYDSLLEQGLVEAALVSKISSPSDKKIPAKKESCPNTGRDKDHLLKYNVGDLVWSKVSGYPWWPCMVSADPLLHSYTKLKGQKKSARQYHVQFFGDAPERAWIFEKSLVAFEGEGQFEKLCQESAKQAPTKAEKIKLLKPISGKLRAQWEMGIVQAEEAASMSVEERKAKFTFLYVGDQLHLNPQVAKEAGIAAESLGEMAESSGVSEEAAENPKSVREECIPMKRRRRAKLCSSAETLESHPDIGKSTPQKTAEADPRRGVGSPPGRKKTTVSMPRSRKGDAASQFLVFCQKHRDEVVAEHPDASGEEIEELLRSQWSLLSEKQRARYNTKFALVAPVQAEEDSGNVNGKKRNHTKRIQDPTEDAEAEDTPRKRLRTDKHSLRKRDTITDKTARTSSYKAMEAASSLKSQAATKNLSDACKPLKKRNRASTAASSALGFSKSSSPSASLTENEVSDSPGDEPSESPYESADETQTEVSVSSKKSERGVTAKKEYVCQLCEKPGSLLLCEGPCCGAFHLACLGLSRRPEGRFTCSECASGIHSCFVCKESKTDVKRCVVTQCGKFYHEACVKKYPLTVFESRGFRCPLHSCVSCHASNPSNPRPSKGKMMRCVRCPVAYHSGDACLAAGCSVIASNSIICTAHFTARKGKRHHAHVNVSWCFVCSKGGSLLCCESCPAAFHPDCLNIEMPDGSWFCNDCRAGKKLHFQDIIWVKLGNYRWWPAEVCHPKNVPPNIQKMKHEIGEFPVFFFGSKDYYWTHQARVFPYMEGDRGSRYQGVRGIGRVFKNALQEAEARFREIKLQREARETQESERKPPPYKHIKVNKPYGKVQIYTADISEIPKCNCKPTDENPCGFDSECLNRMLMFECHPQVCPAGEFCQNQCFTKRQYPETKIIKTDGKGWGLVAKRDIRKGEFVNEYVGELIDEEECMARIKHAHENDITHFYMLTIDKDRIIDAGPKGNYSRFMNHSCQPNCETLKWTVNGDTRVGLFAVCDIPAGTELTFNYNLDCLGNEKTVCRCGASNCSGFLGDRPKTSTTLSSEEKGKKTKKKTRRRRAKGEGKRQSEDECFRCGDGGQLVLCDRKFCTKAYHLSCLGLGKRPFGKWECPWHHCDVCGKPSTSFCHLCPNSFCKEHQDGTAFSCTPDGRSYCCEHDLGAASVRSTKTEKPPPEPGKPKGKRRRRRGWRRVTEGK

outcome, inactive:
O=C1CN(C(=O)COC(=O)c2ccc([N+](=O)[O-])s2)c2ccccc2N1
CCN(CC)S(=O)(=O)c1ccc(N2CCN(C)CC2)c(NC(=O)Nc2ccccc2F)c1
Cc1ccc(S(=O)(=O)N2CCN(C(=O)C(F)(F)F)C2c2ccc(N(C)C)cc2)cc1 (stereo unspecified)
Cc1ccccc1CN1CCN(C(=O)c2ccco2)CC1
CC1Oc2ccc(C#N)cc2N(Cc2cccc(F)c2)C1=O (stereo unspecified)
C=CCN1CCN(C(c2cccc(OC)c2OC)c2nnnn2CCC(C)C)CC1 (stereo unspecified)
CC(=O)c1ccc(NC(=O)CC2Nc3cccc4cccc(c34)NC2=O)cc1 (stereo unspecified)
O=C1CCCC2=C1C(c1ccc(O)c(O)c1)c1c(ccc3ncccc13)N2 (stereo unspecified)
COCCCNC(=S)Nc1cccc2ncccc12
CN(CCc1ccccc1)C1CCCN(S(=O)(=O)N(C)C)C1 (stereo unspecified)
C/C(CC(=O)NCCCN1CCOCC1)=N\NC(=O)COc1ccc(Cl)cc1
O=C(COC(=O)c1ccc([N+](=O)[O-])o1)NC1CCS(=O)(=O)C1 (stereo unspecified)
Cc1cccc(NC(=O)c2ccc(NS(=O)(=O)c3cccc4cccnc34)cc2)c1
Cc1ccc(CSc2nnc(Nc3ccc(C)cc3)s2)cc1
CN(c1ccc(C(=O)O)cc1)S(=O)(=O)c1ccccc1
Cc1cc(C)c2c(c1)N[C@H](c1cccs1)[C@@H]1CCO[C@H]21
CC(NC(=O)c1cccc(Br)c1)c1ccccc1 (stereo unspecified)
CCN(CC)C(=O)COc1ccc2oc(C)c(C(=O)OC(C)C)c2c1
COc1ccc(C)cc1NC(=O)CCNC(=O)Cn1cnc2ccccc2c1=O
Cc1ccc(Cn2c(SCC(=O)NCC3CCCO3)nc3c2c(=O)n(C)c(=O)n3C)cc1 (stereo unspecified)
C/C(C=Nn1c(-c2ccc(F)cc2)n[nH]c1=S)=C/c1ccco1
Cc1cc2ccccn2c1C(=O)c1ccc([N+](=O)[O-])o1
Cc1ccc(C(=O)NC(=S)NNC(=O)c2ccccc2O)cc1
COc1ccc(S(=O)(=O)NCc2ccc3c(c2)OCO3)cc1OC
Cn1c(COc2ccc(Cl)cc2)nnc1SCC(=O)NC1CCCCC1
Cc1ccc(S(=O)(=O)N2CCCC(N3CCOCC3)C2)cc1Cl (stereo unspecified)
O=C(c1cc(-c2ccc(Cl)cc2)n(-c2ccc(Cl)cc2)n1)N1CCOCC1
O=C(OCC(=O)N1CCOCC1)c1ccc(Br)cc1
O=C(NCCC(=O)N1CCc2ccccc21)c1ccco1
O=C1CC(C(=O)N2CCc3ccccc32)CN1c1ccccc1 (stereo unspecified)
C=CCn1c(SCc2ccc3c(c2)OCO3)nc2scc(-c3ccco3)c2c1=O
Cc1cccc(OCC(=O)Nc2ncn[nH]2)c1C
N#Cc1ccc(OCC(=O)NCCCn2ccnc2)cc1
Cc1cc(OCCn2nc(C(=O)O)c3ccccc3c2=O)ccc1C(C)C
COCCCNC(=O)COc1ccc(Cl)c(C)c1
COCCNc1nc(-c2ccccc2)nc2ccccc12
CC(=O)c1ccc(NC(=S)NCCc2cccc(Cl)c2)cc1
COCCNC(=O)CN(C(=O)CCC(=O)Nc1nccs1)c1ccc2c(c1)OCO2
CCOC(=O)c1cc(NC(=O)CN2CCCC2)cc(C(=O)OCC)c1
O=C(Cn1cnc2c(cnn2-c2ccccc2)c1=O)OCc1ccccc1
CN(C)S(=O)(=O)c1ccc(Cl)c(C(=O)OCC(=O)c2ccco2)c1
COc1ccc(CN(C(=O)c2cccc(OC)c2)C2CCS(=O)(=O)C2)cc1 (stereo unspecified)
CN(C(=O)CN1C(=O)S/C(=C\c2ccccc2F)C1=O)C1CCS(=O)(=O)C1 (stereo unspecified)
COC(=O)c1nc(NC(=O)c2ccccc2)n[nH]1
Cc1ccc(C)c(NC(=S)Nc2cccc3cnccc23)c1
O=C(Nc1cc(Cl)ccc1-n1cncn1)c1cccs1
COc1ccc(C(C(=O)NC(C)(C)C)N(C(=O)CCC(=O)Nc2cc(C)on2)c2ccccc2F)cc1 (stereo unspecified)
COc1cccc(/C=C2\N=C(SC)SC2=O)c1OC
Cc1c(C(=O)N2CCN(c3ccc(F)cc3)CC2)sc2ncnc(N3CCN(c4ccccn4)CC3)c12
COC(=O)c1ccc(Cn2cnc3c(sc4nc(N5CCOCC5)c5c(c43)CCCC5)c2=O)o1
CC(C)c1nc2oc3c(NCC4CCCO4)ncnc3c2c2c1COC(C)(C)C2 (stereo unspecified)
CCO/C=C/C(=O)N(C)CCC#N
CCN(CC)C(=O)CSc1nc2ccccc2c(=O)n1CCC(=O)NCc1ccc(F)cc1
COc1cc(NC(=O)CCn2c(=O)oc3ccccc32)cc(OC)c1OC
Cc1[nH][nH]c(=O)c1C(c1ccc(-c2ccc(F)cc2)o1)c1c(C)[nH][nH]c1=O
Cc1[nH][nH]c(=O)c1C(c1ccc(-c2cccc(C(=O)O)c2)o1)c1c(C)[nH][nH]c1=O
Cc1ccc(OCCCC(=O)Nc2ccccc2C(F)(F)F)cc1
O=C(CC1SC2=NCCN2C1=O)Nc1ccccc1 (stereo unspecified)
Cc1cccc(C)c1OCC(O)CNS(=O)(=O)c1ccccc1C(=O)N1CCCCC1 (stereo unspecified)
Cc1ccc(-n2nc3c(=O)n(CC(=O)NCc4ccccc4)nc(C)c3c2C)cc1
Fc1ccc(C2CCNCC2COc2ccc3c(c2)OCO3)cc1 (stereo unspecified)
CN(C)Cc1cc(O)c(CN(C)C)cc1O
Cc1ccc(S(=O)(=O)N2CCOCC2)cc1NC(=O)CSc1ccccn1
COc1cc2[nH]c(Cl)c([N+](=O)[O-])c2cc1OC
O=C(Nc1cccc(O)c1)c1ccc(Br)cc1
COc1cc(/C=C/c2nc3ccccc3c(=O)[nH]2)cc(Cl)c1O
CC(=O)Nc1cccc(C(=O)OCc2ccccc2)c1
Nc1nc(=S)c2ncn(C3OC(CO)C(O)C3O)c2[nH]1 (stereo unspecified)
O=C(/C=C/c1ccc(-c2ccccc2)cc1)NCc1cccnc1
CC(C)(C)CC(=O)Nc1nnc(SCC(=O)NCc2cccs2)s1
C=CCn1c(=NC(=O)c2ccc(S(=O)(=O)N3CCCC3)cc2)sc2cc(NC(C)=O)ccc21
